Most compounds without a hit are left out; they make up all but 0.68% or so of the library.
Sa RN4220 lethal – growth inhibition of S. aureus RN4220, primary screen, OD600 | 16 h | hit rate 0.33% among 330,000 | inhibition, % (no concentration beside the values); in the data active = inhibition above about 85%;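 also: plate controls were untreated cells for no effect and reference antibiotic for full effect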
Mtb hypoxia rep – PubChem AID 1159583 | M. tuberculosis hypoxia-regulated fluorescent reporter, fluorescence | hit rate 0.1% among 300,000 | fluorescence inhibition, % (test concentration not listed); in the data active = fluorescence inhibition mostly above about 23%, no sharp cut-off; inactive = mostly below about 17%
Mtb bLac sens – beta-lactam sensitization of Mtb H37Rv, H37Rv; M. tuberculosis H37Rv growth with meropenem, percent inhibition; inhibition, % at 25 µM; hit rate 0.27% among 330,000; AID 434955, 2010; call rule not given here;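 also: growth measured after seven days incubation then overnight dye step; 0% = bacteria only wells and 100% = bacteria with antibiotic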
ugtP null kill – growth inhibition of ugtP-null S. aureus, primary screen, RN4220 ugtP deletion, OD600; 16 h; growth inhibition, % (test concentration not listed); hit rate 0.54% among 330,000; in the data active = growth inhibition above about 68%;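 also: plate controls were untreated wells for no effect and antibiotic for full effect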
Mtb UGM inh – M. tuberculosis UGM enzyme inhibitors, primary screen, biochemical, fluorescence polarization, single point. hit rate 0.06% among 320,000. UDP-galactopyranose mutase (Mycobacterium tuberculosis (strain ATCC 25618 / H37Rv)), …. inhibition, % at 10 µM. purified UGM, fluorescence polarization probe displacement; in the data active = inhibition above about 10%, passing the limit was not always enough
Rv3671c inh – Rv3671c serine protease inhibitors, primary screen, biochemical, fluorescence polarization, M. tuberculosis H37Rv. P9WHR9. inhibition, % at 5.96 µM. hit rate 0.048% among 320,000. AID 2606, 2010;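 also: extracellular domain of Rv3671c used as enzyme; 0% = enzyme with DMSO and 100% = no enzyme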
Target sequence (P9WHR9 whole entry, looked up, the tested form may be a part): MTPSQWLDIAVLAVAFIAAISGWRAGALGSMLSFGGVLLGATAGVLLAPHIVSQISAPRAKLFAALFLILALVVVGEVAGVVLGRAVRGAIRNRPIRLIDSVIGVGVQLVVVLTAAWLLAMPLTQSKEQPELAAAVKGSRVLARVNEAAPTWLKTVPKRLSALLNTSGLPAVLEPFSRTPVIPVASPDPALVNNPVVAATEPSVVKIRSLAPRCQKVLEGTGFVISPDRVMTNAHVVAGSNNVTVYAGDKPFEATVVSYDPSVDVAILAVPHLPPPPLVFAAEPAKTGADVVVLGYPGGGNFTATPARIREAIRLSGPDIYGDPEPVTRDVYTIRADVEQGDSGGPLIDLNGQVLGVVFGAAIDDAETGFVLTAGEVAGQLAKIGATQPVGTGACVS
Rv3671c confirm – Rv3671c serine protease inhibitors, retest, confirmation, biochemical, fluorescence polarization, M. tuberculosis H37Rv; shares compounds with Rv3671c inh; inhibition, % at 5.96 µM; hit rate 40% among 140; AID 2761, 2010
Numbers without * were called inactive. Rule as the data show it, unless noted: active = inhibition above about 38%; inactive = the rest.

O=c1oc(-c2ccccc2Br)nc2ccccc12 was read as Sa RN4220 lethal 2.0, Mtb hypoxia rep 16.1, Mtb bLac sens 60.9, ugtP null kill 7.4, Mtb UGM inh -2.7, Rv3671c inh 39.6* and Rv3671c confirm 65.9*.
Screening CCCn1nc([N+](=O)[O-])c(C(C#N)c2nc3ccccc3s2)c(Cl)c1=O (stereo not given) returned Sa RN4220 lethal 29.5, Mtb hypoxia rep 14.2, Mtb bLac sens 59.0, ugtP null kill 15.0, Mtb UGM inh 0.5, Rv3671c inh 39.5* and Rv3671c confirm 31.4.
Screening CCC(=O)c1ccc(OC(=O)Cc2ccc(OC)cc2)cc1 returned Sa RN4220 lethal 1.4, Mtb hypoxia rep 5.9, Mtb bLac sens 4.4, ugtP null kill 5.9, Mtb UGM inh 0.7, Rv3671c inh 50.9* and Rv3671c confirm 55.2*.
COc1ccc(-c2csc3ncnc(N4CCN(S(=O)(=O)c5ccc(C)cc5)CC4)c23)cc1 was read as Sa RN4220 lethal 1.6, Mtb hypoxia rep 4.0, Mtb bLac sens -1.2, ugtP null kill -11.9, Mtb UGM inh 3.2 and Rv3671c inh -8.1.
CCOC1OC(C(=O)N2CCOCC2)=CC(c2ccccc2)C1CCCO (stereo not given) was read as Sa RN4220 lethal -2.4, Mtb hypoxia rep -1.4 and ugtP null kill -3.9.
`O=C(C1CC=CC2CCN(Cc3ccc(Cl)c(Cl)c3)C(=O)C21)N1CCOCC1` (stereo not given) gave Sa RN4220 lethal 5.5, Mtb hypoxia rep 6.7 and ugtP null kill -5.6.
For CCOC(=O)c1ccc(NC(=O)c2cn(-c3ccccc3)nc2-c2ccncc2)cc1 the results were Sa RN4220 lethal 25.3, Mtb hypoxia rep -7.7, Mtb bLac sens -1.5, ugtP null kill 5.2, Mtb UGM inh -4.2, Rv3671c inh 192.7* and Rv3671c confirm -40.2.
CC1(C)OC2CC3C4CCC5=CC(=O)CC[C@]5(C)[C@@]4(F)C(O)C[C@]3(C)[C@]2(C(=O)CCl)O1 (stereo not given in full) was read as Sa RN4220 lethal 9.7, Mtb hypoxia rep -1.3 and ugtP null kill 0.6.
For O=C(C[n+]1cccc2ccccc21)c1ccc(Br)cc1 the results were Sa RN4220 lethal -1.0, Mtb hypoxia rep 8.9, Mtb bLac sens 0.7, ugtP null kill -0.6, Mtb UGM inh 2.4 and Rv3671c inh -7.1.
O=C(O)c1cc(Cl)ccc1-c1ccc(C=Cc2cc(C(F)(F)F)[nH]c(=O)n2)o1 was read as Sa RN4220 lethal 4.2, Mtb hypoxia rep 4.3 and ugtP null kill -0.9.
For Cc1ccc(CS(=O)Cc2ccc(C(=O)N3CCN(c4ccccc4)CC3)o2)cc1 (stereo not given) the results were Sa RN4220 lethal -2.9, Mtb hypoxia rep -7.2, Mtb bLac sens 3.5, ugtP null kill 33.2, Mtb UGM inh -2.7 and Rv3671c inh 5.7.
`COc1cc(NC(=O)c2cc3ccccc3cc2O)c(OC)cc1Cl` gave Sa RN4220 lethal -2.4, Mtb hypoxia rep 9.1, Mtb bLac sens -2.2, ugtP null kill 4.0, Mtb UGM inh 1.8 and Rv3671c inh 23.2.
Screening O=c1c2ccccc2[se]n1-c1ccccc1 returned Mtb bLac sens 48.5, Rv3671c inh 39.9* and Rv3671c confirm 40.6*.
Screening CCOC(=O)C(C)NS(=O)(=O)N(Cc1ccccc1)C(C(=O)OC)C(C)C (stereo not given) returned Sa RN4220 lethal 10.6, Mtb hypoxia rep 16.4 and ugtP null kill 1.3.
For C[n+]1c2ccccc2nc2ccc(NCCO)cc21 the results were Sa RN4220 lethal 0.6, Mtb bLac sens 99.1, ugtP null kill 9.2, Mtb UGM inh 0.1, Rv3671c inh 43.5* and Rv3671c confirm 41.9*.
CNc1ccc2nc3ccccc3[n+](C)c2c1 was read as Mtb bLac sens 99.2, Mtb UGM inh 2.2, Rv3671c inh 107.5* and Rv3671c confirm 82.5*.
Screening COC(=O)c1ccccc1-c1c2ccc(=N)cc-2oc2cc(N)ccc12 returned Mtb bLac sens 39.5, Mtb UGM inh 138.0*, Rv3671c inh 166.4* and Rv3671c confirm 163.9*.
`Cc1onc(-c2ccccc2)c1-c1nc2ccccc2c(=O)o1` gave Sa RN4220 lethal 0.7, Mtb hypoxia rep -5.6, Mtb bLac sens 9.8, ugtP null kill -4.4, Mtb UGM inh 4.3, Rv3671c inh 48.9* and Rv3671c confirm 62.5*.
